Bioassay records as filed in PubChem.
The full list was thinned out, with hits kept by preference.
Pf Dd2 inh: blocks in vitro growth of P. falciparum Dd2; Potency, µM (doses to about 28.9 µM), inactives show at the highest dose activity, negative = inhibition, actives largely listed as inhibitors; P. falciparum Dd2 growth, SYBR Green, 72 h; 120,000 tested, 4.3% active; active = well fitted inhibition curve with a large enough effect;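 also: plate controls were DMSO vehicle for no effect and reference drug for full effect; nearly all actives have a fitted effect of over 65% in size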
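Readout: SYBR Green fluorescence, 485 nm excitation, 535 nm emission, after ~16 h lysis at 37C. Before that, Dd2-infected red cells (2.5% hematocrit) grew 72 h with compound, 29 uM top final concentration.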
Active calls of the source: *; i = inactive; ! = not active in a repeat; [ ] = dose if it differs, or a comment. Potency is read from the fitted curve at half-maximal effect.

SMILES	Pf Dd2 inh
O=C(c1cc(F)ccc1F)N1CCN(c2cc(-c3ccc(F)cc3)[nH]n2)CC1	i
O=C(Nc1cccc(-c2nnc3n2CCCC3)c1)c1ccccc1Cl	5.62µM*
CCOc1cc(C(=O)Nc2c(NC)c3ccccc3oc2=O)cc(OCC)c1OCC	15.7%
c1ccc(CN2CCC(N3CC(OCC4CC4)C34CCOCC4)CC2)cc1 (centres undefined)	5.62µM*
O=C1CCC2(CCCO2)CCN1Cc1cccc(OC(F)(F)F)c1 (centres undefined)	-4.9%
O=C(COc1ccc(F)cc1)NC1CCN(c2cc(C(F)(F)F)ncn2)CC1	5.62µM*
COC(=O)Cn1c(SCCOc2ccccc2Cl)nc2ccccc21	22.4%
C[C@]1(O)CCN(C(=O)CCS(=O)(=O)c2ccccc2)C[C@@H]1O	-14.8%
CS(=O)(=O)N1CCC(C2CCN(Cc3ccsc3)C2)CC1 (centres undefined)	i
Fc1ccc2nc(CO[C@H]3CN(Cc4ccccc4)C[C@H]3F)[nH]c2c1	12.6µM*
COc1ccccc1Nc1ncc2c(n1)CN(C(=O)c1ccnn1C)CCN2	3.4%[44.1 µM]
Cc1ccc(-c2nccn3cc(C(=O)NCCc4ccccn4)nc23)cc1	i
CCOc1ccc(NC(=O)c2ccc(F)c(S(=O)(=O)N(CC)Cc3ccccc3)c2)cc1	13.2%
CCC(=O)N1CCc2cc(Br)cc(S(=O)(=O)CCC(=O)Nc3ccccc3C)c21	1.7%
CC[C@H]1CN(C(=O)N2CCOCC2)CC[C@H]1CC(=O)NCc1ccccc1OC	7.2%[44.1 µM]
CCOc1ccc(NC(=O)CSc2cn(CC(=O)N3CCCCCC3)c3ccccc23)cc1	-3.6%
CN(Cc1cccc(CCN)c1)Cc1cccc2ncccc12	7.08µM*
O=C(CCCn1c(=O)[nH]c2ccc(Br)cc2c1=O)N1CCN(c2cccc(Cl)c2)CC1	i
Cc1ccccc1OCC(=O)Nc1ccccc1C(=O)OCc1cc(=O)n2c(C)csc2n1	i
COCCNC(=O)C[C@@H]1c2nc(NC(=O)c3ccnc(Cl)c3)sc2C[C@@H]2[C@](C)(CO)[C@H](O)CC[C@]21C	-20.9%
Cc1ccc(Nc2c(-c3ccccc3O)nc3ccc(Br)cn23)cc1	-16.6%
CN(C(=O)c1ccccc1)C1CCCc2ccccc21 (centres undefined)	i
CCN1CCN(Cc2c(O)ccc3c(=O)c(Oc4ccccc4Cl)c(C(F)(F)F)oc23)CC1	0.251µM*
CC(C)N1C(=O)C2(CCCCC2)C1C(=O)NC1CCCC1 (centres undefined)	-19.0%
CC(=O)NC1(C)CCN(Cc2cnc(-c3cccc(C(F)(F)F)c3)s2)CC1	i
SMILES	Pf Dd2 inh
Cc1ccc(C)c(CN2CCC(CNC(=O)Cn3ncc4c([nH]c5ccccc54)c3=O)CC2)c1	-18.9%
Cc1cccc(C)c1CN1CCCC12Cc1ccccc1CNC2=O (centres undefined)	2.51µM*
CC(C)(C)C(=O)Nc1nc2c(s1)C[C@@H]1[C@](C)(CO)[C@H](O)CC[C@@]1(C)[C@@H]2CC(=O)NCCN1CCOCC1	12.3%
COc1ccccc1C(=O)N1CCC(C(NC(=O)c2ccccc2)C(=O)N2CCCCC2)CC1 (centres undefined)	i
O=C(C1CCCC1)N1CCC(C2CCN(Cc3cccc(F)c3F)CC2)C1 (centres undefined)	-14.5%
CCC1=C(C(=O)OC)C(c2ccccc2)N2C(CC(=O)N(C)Cc3ccccc3)=CSC2=N1 (centres undefined)	-24.1%
CC(C)C[C@@H]1N[C@H](C(=O)NCCOc2ccccc2)Cc2c[nH]c3cccc1c23	12.6µM*
CCc1nc2c(c(-c3ccc(Cl)cc3)n1)CN(Cc1ccsc1)CC2	5.01µM*
CN(C)C[C@H]1C[C@H](CO)CN(C(=O)Cc2cc3c(cc2Cl)OCCO3)C1	-7.0%
CC(C)c1cc(C(=O)N2C[C@@H](C)[C@](O)(C3CC3)C2)n[nH]1	8.5%
CSc1ccc(-c2nc(CN3CCCC(CO)C3)c(C)o2)cc1 (centres undefined)	i
O=C(Nc1cccc(C(F)(F)F)c1)c1cc2ccc3cccnc3c2[nH]1	29.8%
CCOC(=O)C1CCN(C(=O)CC(c2ccc(Cl)cc2)c2cn(C)c3ccccc23)CC1 (centres undefined)	3.98µM*
COc1ccc(C(=O)c2sc3nc(-c4ccc(F)cc4)ccc3c2N)cc1	8.3%
Cc1ccc(Nc2c(-c3ccc(C)s3)nc3ncccn23)cc1	-19.1%
COc1ccc(-n2ccnc(NCCc3ccc(S(N)(=O)=O)cc3)c2=O)cc1	i
COCC1CN(Cc2ccncc2)CC12CCNCC2 (centres undefined)	-25.8%
O=C1c2[nH]nc(-c3ccccc3O)c2C(c2cccc(OCc3ccccc3)c2)N1CCCO (centres undefined)	11.2µM*
CCCc1nnc(N2C[C@@H](CCC)[C@H](C(=O)O)C2)s1	-17.5%
COc1ccc(-c2nnc([C@H]3CCN(C(=O)C4CCCCC4)C3)o2)cc1	-1.9%[44.1 µM]
CN(Cc1ccco1)C(=O)c1cccc2c1CCN2C(=O)Nc1ccccc1	i
CCOC(=O)c1c(NC(=O)CSc2cn(CCNC(=O)c3ccc(OCC)cc3)c3ccccc23)sc2c1CCC2	i
CCOC(=O)c1cc(-c2ccc(C)cc2)n(CCC(=O)NCCc2ccc(C)cc2)c1C	i
COc1cccc(OC)c1-c1c(-c2ccccc2)ncn1CCCSC	10µM*
